Test results published in PubChem BioAssay (NCI).
This is part of a sample that, as a whole, favours compounds with a hit. Of some 83,000 tested, about 20% had one in any assay.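 Step 1: grow cells in 96-well plates. Step 2: add test compound at a single concentration. Step 3: incubate 48 h. Step 4: record percent growth.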 Values without a mark were called inactive. The source made the active and inactive calls. The calls were made as follows: active = growth percent below 10; inactive = the rest.

Tests used:
Assay in all cases: NCI-60 one-dose screen, 48 h (100 = growth as untreated, 0 = no growth, -100 = all killed)
Conditions in all cases: 10 µM unless noted
[1] = tested on: K-562 leukemia
[2] = tested on: MALME-3M melanoma
[3] = tested on: MDA-MB-231 breast
[4] = tested on: RXF 393 renal
[5] = tested on: SF-295 CNS
[6] = tested on: SF-539 CNS
[7] = tested on: UACC-257 melanoma
[8] = tested on: M14 melanoma
[9] = tested on: HCT-15 colon
[10] = tested on: HT29 colon
[11] = tested on: SNB-75 CNS
[12] = tested on: SNB-19 CNS
[13] = tested on: U251 CNS
[14] = tested on: PC-3 prostate
[15] = tested on: SK-MEL-5 melanoma
[16] = tested on: UACC-62 melanoma
[17] = tested on: LOX IMVI melanoma
[18] = tested on: SK-MEL-28 melanoma
[19] = tested on: SF-268 CNS

Compound | growth [1] | growth [2] | growth [3] | growth [4] | growth [5] | growth [6] | growth [7] | growth [8] | growth [9] | growth [10] | growth [11] | growth [12] | growth [13] | growth [14] | growth [15] | growth [16] | growth [17] | growth [18] | growth [19]
CC(=O)c1cccc(Nc2ncnc3ccc(NC(=O)c4ccco4)cc23)c1 | 86.9% | 97.8% | 88.4% | 80.6% | 91.9% | 103% | 94.7% | 87.4% | 86.8% | 82.9% | 94.3% | 93.6% | 98.1% | 83.7% | 70.4% | 84.1% | 92.5% | 98.7% | 
O=C1C=CC(=O)N1c1cccc(N2C(=O)C=CC2=O)c1 | 104% | -36.4% (active) | 107% | -2.87% (active) | 102% | 104% | 96.8% | 98.8% | 23.1% | 23.5% | 96% | 147% | 111% | 99.9% | 116% | 109% | 73.5% | 108% | 108%
CO[C@@]12[C@@H]3NC3CN1C1=C(C(=O)C(N)=C(C)C1=O)[C@@H]2COC(N)=O (some centres not stated) | 28.7% | -12% (active) | 67.5% | 11.9% | 5.61% (active) | 11.8% | -11.7% (active) | 2.4% (active) | 26.4% | -18.1% (active) | 2.19% (active) | 18.3% | 13.4% | 41.8% | -96% (active) | -15.9% (active) | -50.2% (active) | 23% | 
COc1cc2c(cc1I)-c1c(cc(OC)c(OC)c1OC)CC[C@@H]2NC(C)=O | 9.91% (active) | 72.4% | -6.61% (active) | 29.8% | -1.65% (active) | -30.6% (active) | 56.7% | -12.9% (active) | 9.35% (active) | 4.21% (active) | 27.7% | 28% | 17.3% | 27.2% | 2.44% (active) | 16.4% | 33.8% | 41.6% | 
O=[N+]([O-])c1ccccc1CN1CCCCC1 | 136% | 121% | 105% | 104% | 112% | 104% | 110% | 114% | 107% | 113% | 87.8% | 106% | 110% | 91.6% | 105% | 103% | 96.6% | 117% | 112%
COc1cc(-c2nc(-c3nc4cc(C(=O)c5ccccc5)ccc4[nH]3)cc3c2[nH]c2ccccc23)cc(OC)c1OC | 80.3% | 102% | 86.4% | 93.8% | 77.1% | 80.6% | 109% | 85.8% | 83.1% | 104% | 71.5% | 103% | 82% | 65.8% | 75.2% | 76% | 85.2% | 102% | 99.5%
CC(C)=CCC[C@H](C)c1ccc(C)c2c1OCN(CCO)C2 | 77.7% | 89.5% | 88.8% | 52.4% | 98.6% | 88.2% | 92.3% | 90.9% | 105% | 68.7% | 58.7% | 57.9% | 85.1% | 76.9% | 81.2% | 96.1% | 100% | 111% | 
CCCCCCCCCCCCCCCCCC1=NC(C)(C)CN1C(C)(C)CO | -56.6% (active) | -58.1% (active) | -71.6% (active) | -68.7% (active) | 54.3% | -45% (active) | -41% (active) | -100% (active) | 1.33% (active) | -100% (active) | -1.88% (active) | 37.2% | -100% (active) | -1.05% (active) | -53% (active) | -86.9% (active) | -100% (active) | -100% (active) | -84.6% (active)
CN(C)c1ccc(Nc2c3ccccc3nc3ccccc23)cc1 | 8.82% (active) | -14% (active) | 43% | 21.6% | -7.58% (active) | 17.5% | 18.3% | 18.5% | 6.89% (active) | 8.13% (active) | 9.38% (active) | 28.4% | 23% | 33% | 9.1% (active) | 14.3% | -7.85% (active) | 26% | 27.7%
O=C(Nc1cccc(Cl)c1)Nc1cc(C(F)(F)F)ccc1Cl | 16.4% | 5.85% (active) | 25.5% | 40.7% | -1.4% (active) | 43.5% | 19.6% | 18.2% | 9.83% (active) | 4.03% (active) | 18.2% | 16.6% | 6.86% (active) | -3.53% (active) | 24.4% | -8.9% (active) | -11.8% (active) | 25.5% | 41.8%
O=C(Nc1ccc2ncnc(Nc3ccc(F)c(Cl)c3)c2c1)c1cccs1 | 49.9% | 66.4% | 43.4% | -3.16% (active) | 46.4% | 63.5% | 101% | 65% | 51% | 58.7% | 50.5% | 68.9% | 54.7% | 62.8% | 67.1% | 56.4% | 51% | 65.8% | 
Cc1cc(NC(=O)c2ccc(N)cc2)ccc1N=Nc1ccc2cc(S(=O)(=O)O)cc(S(=O)(=O)O)c2c1 | 110% | 116% | 109% | 110% | 106% | 107% | 102% | 112% | 104% | 99% | 101% | 129% | 92.9% | 85.6% | 111% | 114% | 99% | 117% | 115%
c1ccc(C2=Nc3ccccc3SC2)cc1 | 124% | 99.3% | 101% | 129% | 97.2% | 103% | 105% | 103% | 105% | 109% | 77.6% | 109% | 94.9% | 66.4% |  | 96.7% | 90.4% | 109% | 
CCN(CC)c1ccc2nc3c4ccccc4c(=O)cc-3n(-c3ccccc3)c2c1 | 6.09% (active) | -32.3% (active) | -24.1% (active) | 6.05% (active) | -36.7% (active) | -30% (active) | -15.8% (active) | -56.8% (active) | 5.16% (active) | 6.55% (active) | -2.25% (active) | 23.6% | 18.9% | 6.03% (active) |  | -8.44% (active) | -23.2% (active) | 9.68% (active) | 15.5%
O=C(CCCCCCc1nc2ccc(Br)cc2[nH]1)NO | 6.07% (active) | -6.27% (active) | 2.73% (active) | -78.3% (active) | -17.2% (active) | 17.8% | -11% (active) | -16.1% (active) | 35.9% | 1.25% (active) | -2.57% (active) | 1.94% (active) | -15.4% (active) | 16.7% | -81.5% (active) | -79.8% (active) | -98.9% (active) | -16.7% (active) | 11.1%
CC(C)(C)NC(=O)C(OC(=O)C1CCc2cc(F)ccc2O1)c1ccccc1Cl (configuration not stated) | 103% | 94.4% | 92.4% | 96.3% | 95.4% | 108% | 106% | 94.9% | 98.7% | 103% | 83.3% | 97.1% | 102% | 92.4% | 94.5% | 87.6% | 102% | 108% | 
CCCCCCCCCC1=NC(C)(C)CN1C(C)(C)CO | -25.3% (active) | 106% | 88.1% | 167% | 122% | 87.3% | 121% | 113% | 82.2% | 49.2% | 102% | 92.1% | 82.6% | 83.8% | 84% |  | 85.6% | 131% | 94%
CCOC(=O)NNc1cccc(Cl)c1 | 102% | 93.6% | 76.3% | 100% | 109% | 99.8% | 103% | 104% | 107% | 109% | 77.2% | 98% | 100% | 89.7% | 101% | 83.8% | 92.8% | 109% | 110%
CCN(CC)c1ccc(C(=N)c2ccc(N(C)C)cc2)cc1 | 4.01% (active) | 31.9% | 17.8% | 12.8% | -13.1% (active) | -37.4% (active) | -3.29% (active) | -44.4% (active) | 10.9% | 0.0991% (active) | 3.16% (active) | 28.2% | 3.54% (active) | 5.51% (active) | -80.1% (active) | 5.14% (active) | 19.1% | 26.5% | 
CC1CN(CCCOC(=O)Nc2ccc(Cl)cc2)CCN1C(C)(C)C (configuration not stated) | 90.8% | 102% | 102% | 126% | 107% | 125% | 108% | 99.7% | 114% | 104% | 114% | 98.1% | 108% | 90% |  | 84.8% | 91.9% | 106% | 106%
Oc1ccc(CCCCCCc2ccc(O)cc2)cc1 | 102% | 92.8% | 65.3% | 60.4% | 65.1% | 42% | 91.4% | 41.8% | 74.5% | 83.6% | 51.1% | 112% | 54.7% | 57.9% | 50.2% | 13.7% | 53.3% | 104% | 65.2%
CCCCOc1ncnc2nc[nH]c12 | 95.4% | 103% | 115% | 97.7% | 110% | 102% | 101% | 106% | 108% | 96.3% | 95.7% | 99.8% | 106% | 107% | 105% | 104% | 103% | 111% | 
O=C(/C=C/c1cc([N+](=O)[O-])ccc1Cl)c1ccccc1 | 24.4% | 102% | 85.9% | 97.8% | 95.9% | 107% | 104% | 94.1% | 110% | 14.3% | 67.7% | 87.8% | 46% | 85.4% |  | 70.5% | -18.9% (active) | 104% | 94.8%
Nc1cccc(S(=O)(=O)c2cccc(N)c2)c1 | 10.5% | 115% | 105% | 138% | 100% | 113% | 119% | 107% | 114% | 110% | 88.3% | 133% | 113% | 92% | 113% | 102% | 104% | 126% | 107%
